Results from PubChem BioAssay AID1159580 (chemical genetic matrix, 2015).
Where “and” joins values, the source holds several entries; their conditions need not be identical. Equal entries are not always repeated. Screen size: about 5,500 compounds; about 2,000 (36%) were called active. Roughly 18% stayed inconclusive and do not appear here. Rule as the data show it: active = normalized growth mostly below about 0.91 (no sharp cut-off); inconclusive = no clear call, values can overlap the other calls; inactive = mostly above about 0.92. The list shows a part of the results.

Test: chemical genetic growth profiling, strain panel (AID 1159580);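 also: tested at 20 µM; growth read once vehicle control cultures reached saturation at 30 °C; 1 = growth at the plate median or of vehicle wells; lower values mean less growth of the strain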
Details: growth OD

Measured: normalized growth

O=C(O)C1CCCNC1 (stereo unspecified)
inactive: S. cerevisiae deletion strains, locus YJR075W, strain HOC1, hits give low values 1.01 | S. cerevisiae deletion strains, locus YKL009W, strain mrt4, hits give low values 1.02 | S. cerevisiae deletion strains, locus YKL068W, hits give low values 1.01 | S. cerevisiae deletion strains, locus YKL085W, strain MDH1 (second series), hits give low values 1.01 | S. cerevisiae deletion strains, locus YKL085W, strain MDH1, hits give low values 1.01 | S. cerevisiae deletion strains, locus YKL160W, strain elf1, hits give low values 1.01 | S. cerevisiae deletion strains, locus YKL190W, strain CNB1, hits give low values 1.01 | S. cerevisiae deletion strains, locus YKR001C, strain vps1, hits give low values 1.01 | S. cerevisiae deletion strains, locus YKR026C, strain gcn3, hits give low values 1.03 | S. cerevisiae deletion strains, locus YKR091W, strain srl3, hits give low values 1.01 | S. cerevisiae deletion strains, locus YLL001W, strain dnm1, hits give low values 1.04 | S. cerevisiae deletion strains, locus YLL026W, hits give low values 1.01 | S. cerevisiae deletion strains, locus YLL041C, strain sdh2, hits give low values 1.02 | S. cerevisiae deletion strains, locus YLR027C, strain aat2, hits give low values 1.02 | S. cerevisiae deletion strains, locus YLR039C, strain RIC1, hits give low values 1.01 | S. cerevisiae deletion strains, locus YLR058C, strain SHM2, hits give low values 1.01 | S. cerevisiae deletion strains, locus YLR102C, strain apc9, hits give low values 1.01 | S. cerevisiae deletion strains, locus YLR113W, strain HOG1, hits give low values 1.05 | S. cerevisiae deletion strains, locus YLR221C, strain rsa3, hits give low values 1.01 | S. cerevisiae deletion strains, locus YLR258W, strain gsy2, hits give low values 1.02 | S. cerevisiae deletion strains, locus YLR262C, strain YPT6 (second series), hits give low values 1.01 | S. cerevisiae deletion strains, locus YLR262C, strain YPT6, hits give low values 1.05 | S. cerevisiae deletion strains, locus YLR268W, strain sec22, hits give low values 1.04 | S. cerevisiae deletion strains, locus YLR320W, strain mms22, hits give low values 1.02 | S. cerevisiae deletion strains, locus YLR330W, strain CHS5, hits give low values 1 | S. cerevisiae deletion strains, locus YLR342W, strain FKS1 (second series), hits give low values 0.997 | S. cerevisiae deletion strains, locus YLR342W, strain FKS1, hits give low values 1.01 | S. cerevisiae deletion strains, locus YLR357W, strain rsc2, hits give low values 1.03 | S. cerevisiae deletion strains, locus YLR370C, strain arc18, hits give low values 1.02 | S. cerevisiae deletion strains, locus YLR371W, strain rom2, hits give low values 1.03 | S. cerevisiae deletion strains, locus YLR384C, strain iki3, hits give low values 1.01 | S. cerevisiae deletion strains, locus YLR418C, strain cdc73, hits give low values 1.05 | S. cerevisiae deletion strains, locus YML016C, strain PPZ1, hits give low values 1.01 | S. cerevisiae deletion strains, locus YML032C, strain rad52, hits give low values 1.04 | S. cerevisiae deletion strains, locus YML120C, strain ndi1, hits give low values 1.01 | S. cerevisiae deletion strains, locus YML124C, strain tub3, hits give low values 1.01 | S. cerevisiae deletion strains, locus YMR058W, strain fet3, hits give low values 1.02 | S. cerevisiae deletion strains, locus YMR078C, strain ctf18, hits give low values 1.03 | S. cerevisiae deletion strains, locus YMR125W, strain sto1, hits give low values 1.02 | S. cerevisiae deletion strains, locus YMR129W, hits give low values 1.03 | S. cerevisiae deletion strains, locus YMR205C, strain PFK2, hits give low values 1.02 | S. cerevisiae deletion strains, locus YMR223W, strain ubp8, hits give low values 1.02 | S. cerevisiae deletion strains, locus YMR231W, strain pep5, hits give low values 1.01 | S. cerevisiae deletion strains, locus YMR263W, strain SAP30, hits give low values 1.01 | S. cerevisiae deletion strains, locus YMR307W, strain GAS1, hits give low values 0.992 and 0.991 | S. cerevisiae deletion strains, locus YNL067W, strain RPL9B, hits give low values 1.01 | S. cerevisiae deletion strains, locus YNL071W, strain lat1, hits give low values 1.02 | S. cerevisiae deletion strains, locus YNL128W, strain TEP1, hits give low values 1.02 and 0.999 | S. cerevisiae deletion strains, locus YNL153C, strain GIM3, hits give low values 1.01 and 1.02 | S. cerevisiae deletion strains, locus YNL175C, strain NOP13, hits give low values 1.02 | S. cerevisiae deletion strains, locus YNL183C, strain NPR1, hits give low values 0.935 | S. cerevisiae deletion strains, locus YNL197C, strain WHI3, hits give low values 1.01 | S. cerevisiae deletion strains, locus YNL209W, strain ssb2, hits give low values 1.02 | S. cerevisiae deletion strains, locus YNL224C, strain SQS1, hits give low values 1.03 | S. cerevisiae deletion strains, locus YNL233W, strain BNI4, hits give low values 1.01 | S. cerevisiae deletion strains, locus YNL248C, strain rpa49, hits give low values 1 | S. cerevisiae deletion strains, locus YNL250W, strain rad50, hits give low values 1.02 | S. cerevisiae deletion strains, locus YNL271C, strain bni1, hits give low values 1.02 | S. cerevisiae deletion strains, locus YNL298W, strain CLA4, hits give low values 1.02 | S. cerevisiae deletion strains, locus YNL307C, strain MCK1, hits give low values 1.03 | S. cerevisiae deletion strains, locus YNL322C, strain KRE1 (second series), hits give low values 1.02 | S. cerevisiae deletion strains, locus YNL322C, strain KRE1, hits give low values 1.01 | S. cerevisiae deletion strains, locus YNR049C, strain mso1, hits give low values 1.02 | S. cerevisiae deletion strains, locus YNR052C, strain pop2, hits give low values 1.02 | S. cerevisiae deletion strains, locus YOL006C, strain TOP1, hits give low values 1.07 | S. cerevisiae deletion strains, locus YOL012C, strain htz1 1.27 | S. cerevisiae deletion strains, locus YOL147C, strain pex11, hits give low values 1.02 | S. cerevisiae deletion strains, locus YOR001W, strain rrp6, hits give low values 1.02 | S. cerevisiae deletion strains, locus YOR061W, strain CKA2, hits give low values 1.01 | S. cerevisiae deletion strains, locus YOR069W, strain VPS5, hits give low values 1 | S. cerevisiae deletion strains, locus YOR070C, strain gyp1, hits give low values 1.02 | S. cerevisiae deletion strains, locus YOR080W, strain dia2, hits give low values 1.02 | S. cerevisiae deletion strains, locus YOR083W, strain WHI5 (second series), hits give low values 1.02 | S. cerevisiae deletion strains, locus YOR083W, strain WHI5, hits give low values 1.01 | S. cerevisiae deletion strains, locus YOR106W, strain vam3, hits give low values 1.01 | S. cerevisiae deletion strains, locus YOR136W, strain idh2, hits give low values 1.02 | S. cerevisiae deletion strains, locus YOR144C, strain elg1, hits give low values 1.02 | S. cerevisiae deletion strains, locus YOR184W, strain ser1, hits give low values 1.04 | S. cerevisiae deletion strains, locus YOR231W, strain MKK1, hits give low values 0.999 | S. cerevisiae deletion strains, locus YOR265W, strain rbl2, hits give low values 1.02 | S. cerevisiae deletion strains, locus YOR270C, strain vph1, hits give low values 1.04 | S. cerevisiae deletion strains, locus YOR290C, strain snf2, hits give low values 1.02 | S. cerevisiae deletion strains, locus YOR316C, strain cot1, hits give low values 1.02 | S. cerevisiae deletion strains, locus YPL051W, strain arl3, hits give low values 1.02 | S. cerevisiae deletion strains, locus YPL055C, strain LGE1, hits give low values 1.03 | S. cerevisiae deletion strains, locus YPL078C, strain atp4, hits give low values 1.03 | S. cerevisiae deletion strains, locus YPL106C, strain sse1, hits give low values 1.01 | S. cerevisiae deletion strains, locus YPL240C, strain hsp82, hits give low values 1.03 | S. cerevisiae deletion strains, locus YPL241C, strain CIN2, hits give low values 1.01 and 1 | S. cerevisiae deletion strains, locus YPL256C, strain CLN2, hits give low values 0.983 | S. cerevisiae deletion strains, locus YPR119W, strain clb2, hits give low values 1.03 | S. cerevisiae deletion strains, locus YPR141C, strain kar3, hits give low values 1.02 | S. cerevisiae deletion strains, locus YPR163C, strain tif3, hits give low values 1.03 | S. cerevisiae deletion strains, locus YPR167C, strain met16, hits give low values 1.03 | S. cerevisiae deletion strains, strain wtn01, hits give low values 1.02 | S. cerevisiae strains, strain wild type, hits give low values 1.01
